For four compounds, composite z-score and z-score results are on record in PubChem BioAssay.

Assay [1] in a line: compounds binding Alexa647 anti-His antibody – biochemical, small-molecule microarray, 635 nm fluorescence, artefact control for SMM control protein annotation, primary screen (AID 1128).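 Also: score merges feature fluorescence with signal-to-noise for each printed compound spot.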 Particulars: higher = more signal.
The test system of assay [2] is Human papillomavirus type 1a E7 protein (residues 1-88). In words: HPV1a E7 small-molecule binders, primary screen, biochemical, small-molecule microarray, residues 1-88, 635 nm (AID 1129). Particulars: small-molecule microarray binding, fluorescence 635 nm; higher = more signal.
For assay [3], the target named is Focal adhesion kinase 1 (Homo sapiens) (UniProt Q05397). In words: PTK2 protein binding on printed compound slides – biochemical, small-molecule microarray, 635/667 nm fluorescence, BSA, DTT, primary screen (AID 1130).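 Also: composite of spot emission at 667 nm and signal to noise over triplicate slides.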 Particulars: 635 nm fluorescence, higher = more signal.
In assay [4] the test system is Fibrinogen (Alexa647-labelled). The assay can be described thus: Alexa647-fibrinogen binding to printed small molecules – biochemical, small-molecule microarray, 635/667 nm fluorescence, artefact control for SMM control-protein annotation, profiling panel (AID 1131).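 Also: z-score merges 667 nm fluorescence with per-spot signal-to-noise over triplicate slides.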 To be noted: fibrinogen-A647 binding fluorescence, higher = more signal.
Assay [5] concerns the target Follistatin (Homo sapiens) (UniProt P19883). The assay can be described thus: FST protein binding to printed compounds – biochemical, small-molecule microarray, 635/667 nm fluorescence, primary screen (AID 1132). To be noted: 635 nm fluorescence, higher = more signal.
Assay [6] concerns the target Fibroblast growth factor 2 (Homo sapiens) (UniProt P09038). The assay can be described thus: basic fibroblast growth factor binding to printed compounds – biochemical, small-molecule microarray, 635/667 nm fluorescence, primary screen (AID 1133). To be noted: FGF2, fluorescence 635/667, higher = more signal.
Assay [7] is described as follows: JC-1 mitochondrial potential readout, lung cancer cells – cell-based, A549, JC-1 fluorescence, basal, 24 h, 100 nL, profiling panel (AID 1138).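 Also: A549 lung adenocarcinoma cells under basal conditions with no added stimulus; test concentration not given here.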 Particulars: higher = more signal.
Another assay relates to Lefty1. The assay can be described thus: Lefty1 protein binding to printed compounds – biochemical, small-molecule microarray, 635/667 nm fluorescence, primary screen (AID 1139). Particulars: fluorescence 635/667, higher = more signal.
For assay [8], the system named is wheat germ agglutinin (Triticum aestivum), Alexa647-labelled. The assay can be described thus: Alexa647-WGA lectin binding to printed small molecules – biochemical, small-molecule microarray, 635/667 nm fluorescence, artefact control for SMM control-protein annotation, profiling panel (AID 1140).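 Also: score merges 667 nm feature emission with signal to noise over triplicate slides.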 Particulars: WGA-A647 binding, 635 nm fluorescence, higher = more signal.

Assay [9] has as its target Luciferin 4-monooxygenase (Photinus pyralis) (UniProt P08659). In words: inhibition of purified Photinus pyralis luciferase – biochemical, luminescence, purified enzyme, 2006 set, primary screen (AID 1141).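 Also: cell-free assay with purified firefly luciferase at 100 ng per well in PBS; test concentration not given here.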 Particulars: purified firefly luciferase, SteadyGlo luminescence, 30 min; higher = more signal, called active from +8 up or from −8 down.
Assay [10] concerns Wnt5a (protein binding on small-molecule microarray). In words: small molecules binding Wnt5a protein – biophysical, small-molecule microarray, 635/667 nm fluorescence, primary screen (AID 1142).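 Also: fluorescence read at 667 nm with signal to noise per printed feature.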 To be noted: 635 nm fluorescence, higher = more signal.
Assay [11] in a line: ATP-based viability of Huh7 replicon cells – cell-based, CellTiter-Glo luminescence, basal, 48 h, cytotoxicity control for HCV replication inhibitor project, primary screen (AID 1143).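 Also: Huh7 hepatoma cells carrying a hepatitis C replication reporter with no stimulus; test concentration not given here.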 Particulars: higher = more signal, called active from +8 up or from −8 down. For orientation: In antiviral work, replicon cells carry a viral genome segment that copies itself.
Assay [12] in a line: Pseudomonas biofilm growth suppression – PAO1 strain, BacTiter-Glo luminescence, LB-PBS, primary screen (AID 1144). To be noted: P. aeruginosa PAO1 biofilm, 12 h, higher = more signal.
The nature of assay [13]: basal CRE-LacZ reporter activity in PC12 – cell-based, unstimulated, primary screen (AID 1145). To be noted: no forskolin, luminescence, 4.5 h, higher = more signal, called active from +8 up or from −8 down.
Assay [14] is described as follows: forskolin-driven CRE-LacZ activity in PC12 – cell-based, CRE-LacZ reporter, forskolin-stimulated, primary screen (AID 1146).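 Also: PC12 cells with 6xCRE LacZ reporter stimulated by forskolin 10 µM; beta-galactosidase reporter signal reflecting CREB driven transcription.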 To be noted: luminescence, 4.5 h, higher = more signal, called active from +8 up or from −8 down.
Assay [15] has as its target Streptavidin (Streptomyces avidinii) (UniProt P22629). The assay can be described thus: compounds binding control protein streptavidin – biophysical, small-molecule microarray, 635/667 nm fluorescence, artefact control for SMM compound annotation, primary screen (AID 1147).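 Also: signal reflects streptavidin binding to arrayed compounds as a control protein.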 Particulars: higher = more signal.
Assay [16] can be described thus: probe aInhba binding on compound microarray – biochemical, small-molecule microarray, 635/667 nm fluorescence, primary screen (AID 1148).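 Also: score merges 667nm spot fluorescence with signal-to-noise for antibody binding to printed compounds.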 Particulars: higher = more signal.
The target in assay [17] is Torsin-1A (Homo sapiens) (UniProt O14656). The assay can be described thus: TOR1A wild-type binding on microarray – cell lysate, small-molecule microarray, lysate, 635/667 nm, primary screen (AID 1149). To be noted: COS7 hTOR1A-WT lysate, 635 nm fluorescence, higher = more signal.
For assay [18] the target is unchanged. In words: torsin A mutant lysate binding on microarrays – cell lysate, small-molecule microarray, COS7 lysate, 635/667 nm fluorescence, primary screen (AID 1150).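 Also: score pools 667 nm emission and signal to noise measuring lysate protein binding.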 To be noted: COS7 hTOR1A mutant lysate, 635 nm fluorescence, higher = more signal.
The subject of assay [19] is Sonic hedgehog protein (Shh). In words: Sonic hedgehog microarray binding compounds – biochemical, small-molecule microarray, 635/667 nm fluorescence, primary screen (AID 1151).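 Also: Shh protein binding to compounds spotted on small-molecule microarray slides; score combines spot fluorescence intensity with signal-to-noise across triplicate slides.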 To be noted: 635 nm fluorescence, higher = more signal.

The source made the active and inactive calls. Unless noted, no rule for the calls is given here.

Chain of Focal adhesion kinase 1 (Homo sapiens) (Q05397 whole entry, looked up): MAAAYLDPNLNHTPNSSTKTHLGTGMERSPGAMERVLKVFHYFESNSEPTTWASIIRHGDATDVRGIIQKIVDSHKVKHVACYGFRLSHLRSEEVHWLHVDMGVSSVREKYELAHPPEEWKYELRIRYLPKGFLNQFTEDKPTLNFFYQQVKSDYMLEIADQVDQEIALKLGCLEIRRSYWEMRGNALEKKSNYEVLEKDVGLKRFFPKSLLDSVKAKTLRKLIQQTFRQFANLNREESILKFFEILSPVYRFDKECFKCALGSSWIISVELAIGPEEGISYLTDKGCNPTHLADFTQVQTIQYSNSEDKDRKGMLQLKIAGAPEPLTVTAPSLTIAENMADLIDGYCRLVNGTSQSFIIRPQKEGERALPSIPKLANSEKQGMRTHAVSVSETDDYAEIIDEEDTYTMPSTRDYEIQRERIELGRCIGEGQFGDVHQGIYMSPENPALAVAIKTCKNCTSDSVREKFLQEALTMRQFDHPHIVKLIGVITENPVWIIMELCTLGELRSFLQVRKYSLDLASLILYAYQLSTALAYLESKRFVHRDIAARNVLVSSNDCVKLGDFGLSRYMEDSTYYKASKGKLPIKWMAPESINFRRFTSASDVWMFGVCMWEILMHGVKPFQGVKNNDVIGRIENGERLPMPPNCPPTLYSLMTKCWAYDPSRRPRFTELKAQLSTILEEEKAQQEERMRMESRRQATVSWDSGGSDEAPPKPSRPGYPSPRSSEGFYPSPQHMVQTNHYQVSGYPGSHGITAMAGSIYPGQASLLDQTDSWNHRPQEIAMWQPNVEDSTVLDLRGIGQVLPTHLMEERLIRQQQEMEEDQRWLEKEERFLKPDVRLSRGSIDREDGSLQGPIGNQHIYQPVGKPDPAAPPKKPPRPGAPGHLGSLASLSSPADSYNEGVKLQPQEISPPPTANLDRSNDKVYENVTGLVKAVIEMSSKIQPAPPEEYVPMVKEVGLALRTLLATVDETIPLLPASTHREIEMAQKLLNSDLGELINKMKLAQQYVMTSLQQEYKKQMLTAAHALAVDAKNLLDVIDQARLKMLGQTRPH
Chain of Torsin-1A (Homo sapiens) (O14656 whole entry, looked up): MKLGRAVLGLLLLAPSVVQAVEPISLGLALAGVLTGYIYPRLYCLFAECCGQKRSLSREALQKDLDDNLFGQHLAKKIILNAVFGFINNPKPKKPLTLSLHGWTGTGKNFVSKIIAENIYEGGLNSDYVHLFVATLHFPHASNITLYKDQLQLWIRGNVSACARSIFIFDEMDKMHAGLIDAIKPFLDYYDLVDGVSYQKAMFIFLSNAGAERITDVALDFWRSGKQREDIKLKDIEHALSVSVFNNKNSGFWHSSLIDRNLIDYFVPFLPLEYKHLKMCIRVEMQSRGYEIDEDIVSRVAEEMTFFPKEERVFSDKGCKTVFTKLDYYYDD
Chain of Streptavidin (Streptomyces avidinii) (P22629 whole entry, looked up): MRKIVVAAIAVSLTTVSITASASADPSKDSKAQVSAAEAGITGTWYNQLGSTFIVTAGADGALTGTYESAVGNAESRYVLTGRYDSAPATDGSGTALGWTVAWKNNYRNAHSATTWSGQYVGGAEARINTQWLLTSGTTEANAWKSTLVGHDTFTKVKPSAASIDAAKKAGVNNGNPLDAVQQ
Chain of Luciferin 4-monooxygenase (Photinus pyralis) (P08659 whole entry, looked up): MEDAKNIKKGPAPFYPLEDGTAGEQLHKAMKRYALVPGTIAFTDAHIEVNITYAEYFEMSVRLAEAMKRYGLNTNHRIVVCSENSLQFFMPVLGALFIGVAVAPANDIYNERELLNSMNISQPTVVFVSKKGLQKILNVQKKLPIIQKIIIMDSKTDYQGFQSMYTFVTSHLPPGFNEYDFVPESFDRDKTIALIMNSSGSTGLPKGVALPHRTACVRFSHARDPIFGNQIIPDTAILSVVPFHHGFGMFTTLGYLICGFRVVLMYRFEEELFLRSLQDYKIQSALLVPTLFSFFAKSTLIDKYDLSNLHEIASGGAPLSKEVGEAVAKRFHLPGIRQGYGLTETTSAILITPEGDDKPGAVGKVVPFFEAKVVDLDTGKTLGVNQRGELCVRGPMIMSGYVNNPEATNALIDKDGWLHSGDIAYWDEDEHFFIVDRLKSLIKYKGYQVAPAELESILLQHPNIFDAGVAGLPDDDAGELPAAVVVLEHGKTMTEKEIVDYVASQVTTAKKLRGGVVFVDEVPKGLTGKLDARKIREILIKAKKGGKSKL
Chain of Fibroblast growth factor 2 (Homo sapiens) (P09038 whole entry, looked up): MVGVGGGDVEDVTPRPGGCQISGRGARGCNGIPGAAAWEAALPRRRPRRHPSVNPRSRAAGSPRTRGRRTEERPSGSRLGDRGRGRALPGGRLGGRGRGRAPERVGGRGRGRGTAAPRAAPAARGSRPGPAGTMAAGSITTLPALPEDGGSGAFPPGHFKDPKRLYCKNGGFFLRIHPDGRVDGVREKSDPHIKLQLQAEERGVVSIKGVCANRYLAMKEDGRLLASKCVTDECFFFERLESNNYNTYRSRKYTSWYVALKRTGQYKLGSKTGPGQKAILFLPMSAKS
Chain of Follistatin (Homo sapiens) (P19883 whole entry, looked up): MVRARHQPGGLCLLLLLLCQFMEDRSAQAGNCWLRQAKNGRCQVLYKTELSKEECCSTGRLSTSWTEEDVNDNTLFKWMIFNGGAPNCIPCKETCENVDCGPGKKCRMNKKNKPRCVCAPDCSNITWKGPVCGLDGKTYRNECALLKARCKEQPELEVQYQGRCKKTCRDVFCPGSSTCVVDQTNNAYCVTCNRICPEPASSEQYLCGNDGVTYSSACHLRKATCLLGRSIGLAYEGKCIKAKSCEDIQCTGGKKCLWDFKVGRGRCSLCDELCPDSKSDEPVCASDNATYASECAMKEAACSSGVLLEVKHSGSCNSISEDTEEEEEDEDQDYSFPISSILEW

On to `O=C1[C@H]2[C@H]3[C@H](O)[C@H](O)CC(=NOC[C@@H](O)COCc4ccco4)[C@H]3CC[C@H]2C(=O)N1c1ccc(F)cc1F`, for which the composite z-score in [1] is -0.385; in assay [2] it was 0.553; in assay [3] it was -0.0614; in assay [4], -1.6; in assay [5] it was -0.868; in assay [6] it was -1.01. The composite z-score in the assay with Lefty1 is -0.0889; in [8], 0.972; in assay [10], -0.459; in [15], -1.07; in assay [16], -0.103; with Torsin-1A (Homo sapiens) [17], 2.05. Besides, the results for the composite z-score (with Torsin-1A (Homo sapiens) [18]; in assay [19]) were 1.84 and 0.717, respectively. For the same compound, the z-score is 0.383 in assay [7]; -0.243 (inactive) in assay [9]; -2.57 (inactive) in assay [11]; -1.34 (inactive) in assay [12]; 0.699 (inactive) in assay [13]; -0.455 (inactive) in assay [14].
With `CO[C@@H]1COC(=O)CC=C[C@@H](C)[C@H](OC)COC(=O)[C@@H](C)COC(=O)CC=C[C@H]1C`, the composite z-score was -0.227 in assay [1]; -1.38 in assay [2]; -0.482 in assay [3]; -1.39 in assay [4]; 1.18 in assay [5]; 0.867 in [6]. For the same compound, the composite z-score in the assay on Lefty1 is 1.24; in assay [8], -0.839; in assay [10] it was -0.451; in assay [15], 0.0524; in assay [16] it was -0.266; with Torsin-1A (Homo sapiens) [17], 1.4. In addition, the composite z-score with Torsin-1A (Homo sapiens) [18] came out at 0.381; in assay [19], 1.68. For the same compound, the z-score was 1.2 in assay [7]; -0.798 (inactive) in [9]; -0.128 (inactive) in assay [11]; 0.416 (inactive) in assay [12]; 0.518 (inactive) in assay [13]; -0.14 (inactive) in assay [14].
For the compound `CC(=O)OC[C@H]1O[C@@H](ON=C(C)CCN2CCCc3nc(C)c(C)cc32)[C@H](OC(C)=O)[C@@H](OC(C)=O)[C@@H]1OC(C)=O`, the composite z-score is 0.269 in assay [1]; 1.15 in [2]; 0.36 in assay [3]; 0.602 in [4]; 0.881 in assay [5]; 0.664 in [6]. The composite z-score in the assay on Lefty1 is 0.889; in assay [8], 0.476; in assay [10], 0.237; in assay [15] it was 0.345; in assay [16], -0.0626; with Torsin-1A (Homo sapiens) [17] it was -0.164. Besides, the results for the composite z-score (in the assay with Torsin-1A (Homo sapiens) [18]; in [19]) were 0.604 and 1.06, respectively. For the same compound, the z-score was -1.13 in [7]; 0.788 (inactive) in assay [9]; -2.36 (inactive) in assay [11]; -0.731 (inactive) in [12]; 1.89 (inactive) in [13]; -0.112 (inactive) in assay [14].
With `CO[C@H]1COC(=O)CCC[C@@H](C)[C@H](OC)COC(=O)[C@@H]2CCCN2C(=O)CC=C[C@@H]1C`, the composite z-score in [1] was -0.278; in assay [2] it was -0.779; in [3] it was -0.682; in assay [4] it was -0.759; in assay [5] it was 1.33; in assay [6] it was 1.18. Besides, the composite z-score with Lefty1 is 1.44; in [8] it was -0.207; in assay [10], 0.236; in [15], -0.44; in [16], -0.101; in the assay with Torsin-1A (Homo sapiens) [17], 2.64. In addition, the values for the composite z-score (with Torsin-1A (Homo sapiens) [18]; in assay [19]) were 1.05 and 2.06, respectively. The z-score in assay [7] was -0.738; in assay [9], 1.19 (inactive); in assay [11], -0.717 (inactive); in [12], 0.55 (inactive); in assay [13], -0.385 (inactive); in [14] it was -0.0072 (inactive).
